We go through 17 compounds from PubChem BioAssay AID489043 (National Center for Advancing Translational Sciences (NCATS), 2010).

Records with an inconclusive call do not appear. Calls of active or inactive are those of the source. The call rests on the fitted dose curve; in most records, active means well fitted activation curve with a large enough effect; inconclusive means small, poorly fitted or top-dose-only effect; inactive means flat fitted curve, though single readings scatter.
Potency means the concentration at half of the fitted maximal effect.

Chain of Relaxin receptor 2 (Homo sapiens) (Q8WXD0 whole entry, looked up): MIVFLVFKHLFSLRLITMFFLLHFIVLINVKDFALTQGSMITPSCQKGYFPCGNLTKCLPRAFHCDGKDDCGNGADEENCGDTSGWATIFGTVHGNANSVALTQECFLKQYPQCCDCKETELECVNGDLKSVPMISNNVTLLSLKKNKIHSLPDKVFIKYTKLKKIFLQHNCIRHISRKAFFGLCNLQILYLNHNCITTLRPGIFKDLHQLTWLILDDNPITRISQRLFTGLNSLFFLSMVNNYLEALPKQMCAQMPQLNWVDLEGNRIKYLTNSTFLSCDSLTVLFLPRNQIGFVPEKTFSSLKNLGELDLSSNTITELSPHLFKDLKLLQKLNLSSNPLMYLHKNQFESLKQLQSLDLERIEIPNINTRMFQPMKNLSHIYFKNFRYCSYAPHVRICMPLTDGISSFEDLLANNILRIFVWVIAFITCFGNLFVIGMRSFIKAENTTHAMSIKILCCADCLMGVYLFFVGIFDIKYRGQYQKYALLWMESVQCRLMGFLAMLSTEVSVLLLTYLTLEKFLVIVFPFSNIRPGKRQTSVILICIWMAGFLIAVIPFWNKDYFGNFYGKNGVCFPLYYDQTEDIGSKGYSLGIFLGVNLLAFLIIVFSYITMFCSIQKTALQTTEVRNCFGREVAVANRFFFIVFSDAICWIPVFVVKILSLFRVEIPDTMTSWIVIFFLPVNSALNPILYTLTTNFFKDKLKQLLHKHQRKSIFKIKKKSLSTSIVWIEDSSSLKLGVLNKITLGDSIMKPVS

The experiment deals with Relaxin receptor 2 (Homo sapiens) (UniProt Q8WXD0). In words: qHTS Assay for Agonists of the Relaxin Receptor RXFP1: RXFP2 Hit Validation. Further: nearly all actives have a fitted effect of over 65% in size.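 On activation: 0% = buffer only basal cAMP and 100% = 29 nM porcine relaxin.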 As to conditions: HEK293 RXFP2 cAMP TR-FRET, 30 min; series mostly up to 115 µM; activation: at the top concentration. The procedure, abridged:
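HEK293 cells expressing RXFP2, cultured 16-24 hr, treated 30 min at 37C with compounds plus PDE4 inhibitor Ro 20174. cAMP measured by HTRF TR-FRET; EC50 from Hill fits, normalized to buffer and 29 nM porcine relaxin.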
A general note: qHTS replaces the single test concentration by a dilution series.
As to `CN(Cc1ccccc1)C(=O)c1ccccc1NC(=O)c1ccco1`, the “activation” value was 3.37% [at 125 µM] (inactive).
Same read-out and setting: the value for `CC(C(=O)Nc1cccnc1)n1cc([N+](=O)[O-])cn1` (configuration not stated) was 24% (inactive); that for `CCOC(=O)CSc1nc(=O)n2cc(C)ccc2n1` was 21.2% (inactive).
Still for that read-out and setting: the value for `Cc1ccc(C(=O)Nc2cccc(C(F)(F)F)c2)cc1NC(=O)c1cnnc2ccccc12` was 5.25% (inactive).
For the compound `CC(=O)Nc1ccc(S(=O)(=O)NCc2cc(=O)n(C)c(=O)n2C)cc1`, the Potency was 30.9 µM (active).
On the same count and under the same terms, in the case of `COC(=O)Cn1cnc2c(C#N)c3n(c2c1=O)CCCCC3` it was 9.77 µM (active).
In the case of `O=C(Nc1ccccc1)c1ccccc1NC(=O)C1CCCCC1`, the “activation” value is 5.98% [at 125 µM] (inactive).
On to `C=CCOc1c(Cl)cc(CNc2ccc(N(C)C)cc2)cc1OC`, for which the “activation” value is 6.02% (inactive).
Consider `C=C(C)C(=O)Nc1cccc(C2=NOC3(C2)C[C@@H](C(N)=O)N(C(=O)c2ccc(Cl)cc2)C3)c1` (some centres not stated), for which the “activation” value was 3.65% (inactive).
Same read-out and setting: in the case of `CC1C/C(=N\NC(N)=S)c2cc(Cl)ccc2S1` (configuration not stated) it was 17.3% (inactive); in that of `O=C(Nc1ccccc1C(=O)NCc1ccco1)c1ccco1`, 13% [at 125 µM] (inactive).
With `Cc1ccc(CN(C)C(=O)c2ccc3c(c2)NC(=O)CS3)o1`, the “activation” value was -25.2% (inactive).
The same measure, in the same setting: in the case of `O=C(Nc1ccccc1C(=O)Nc1ccc(F)cc1)c1ccco1` it was 3.88% [at 125 µM] (inactive); in that of `CCc1nn(CC(=O)NCCCN2CCOCC2)c(=O)c2cc3sccc3n12`, 22.1% (inactive).
As for `CCc1nnc(NC(=O)CSc2nc(C)nc3c2c(=O)n(C)c(=O)n3C)s1`, the Potency was 10.9 µM (active).
The same measure, in the same setting: in the case of `O=C(Cn1cnc2c(nnn2-c2ccc(F)cc2)c1=O)NCC1CCCO1` (configuration not stated) it was 11 µM (active); in that of `CCc1ccc2n(-c3ccc(OC)cc3)c([S-])c(C(=O)Nc3cc(C)cc(C)c3)[n+]2c1`, 30.8 µM (active).
